Test [1] has as its target Glucocorticoid receptor (Homo sapiens) (UniProt P04150). Put plainly: qHTS assay for small molecule agonists of glucocorticoid receptor signaling (AID 588532; active means well fitted curve in the direction sought with a large enough effect in the signal ratio, with a control signal flat; the % refers to the signal ratio;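 further: 100% = dexamethasone at 0.1 µM and 0% = DMSO only wells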). The following applies: HeLa MMTV-bla, beta-lactamase ratio, agonist, 18 h; stronger effect = higher value; percent of dexamethasone control, DMSO zero. A digest of the protocol: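 Cells were plated and rested 3-5 h at 37 C, compounds were added in titration and incubated 18 h, then CCF4 substrate was loaded for 2 h at RT before reading blue/green fluorescence. EC50 came from Hill-equation fitting.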

For test [2] the target is unchanged. Put plainly: qHTS assay for small molecule antagonists of glucocorticoid receptor signaling (AID 588533; active means well fitted inhibition curve with a large enough effect in the signal ratio, with a control signal flat, not every such curve was filed as active; the % refers to the signal ratio;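 further: cells stimulated with 2 nM dexamethasone as agonist; on the % scale 0 is the no-effect control and ±100 the full control effect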). As to conditions: HeLa MMTV-bla, GRE beta-lactamase ratio, antagonist mode, 18 h; series mostly up to 76.8 µM. A digest of the protocol:
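Antagonist-mode qHTS: compound titrations added to GRE-bla HeLa cells, then dexamethasone 2 nM final; 18 h, 37 C. CCF4 FRET fluorescence normalized to dexamethasone and DMSO; IC50 from Hill fit.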

Test [3] in a line: qHTS assay for small molecule antagonists of peroxisome proliferator-activated receptor delta signaling (AID 588535).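 Further: cells co-treated with a PPAR-delta agonist as stimulator during compound exposure.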 The following applies: HEK293T PPARd-UAS-bla, beta-lactamase FRET ratio, 18 h; 460 nm channel. A digest of the protocol: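 Cells were seeded at 4000 per well in assay medium containing 2% charcoal/dextran FBS and held 5 hrs at 37 C. Compounds were then added for 18 hrs. CCF4 substrate was applied for 2 hrs at room temperature before fluorescence reading.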
On the technique in general: Quantitative high-throughput screening tests each substance at several concentrations.

Test [4] has as its target Peroxisome proliferator-activated receptor gamma (Homo sapiens) (UniProt P37231). Put plainly: qHTS assay for small molecule agonists of peroxisome proliferator-activated receptor gamma signaling (AID 588536; active means well fitted curve in the direction sought with a large enough effect in the signal ratio, with a control signal flat, not every such curve was filed as active; the % refers to the signal ratio;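 further: 0% = DMSO basal wells and 100% = rosiglitazone at 2 µM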). As to conditions: HEK293 PPARg-UAS-bla, beta-lactamase ratio, 16 h, percent of rosiglitazone response, DMSO as zero; series mostly up to 76.7 µM. A digest of the protocol:
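HEK293 UAS-bla reporter line, 1% charcoal/dextran FBS; titration, 16 h, 37 C; CCF4 loading 2 h RT; fluorescence 460/530 nm. Normalized to rosiglitazone 2 uM = 100%, DMSO = 0%.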

For test [5] the target is unchanged. Description: qHTS assay for small molecule antagonists of peroxisome proliferator-activated receptor gamma signaling (AID 588537; active means well fitted inhibition curve with a large enough effect in the signal ratio, with a control signal flat, not every such curve was filed as active; the % refers to the signal ratio;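 further: reporter cells co-stimulated with 50 nM rosiglitazone agonist during compound treatment; % of control where 0% means no effect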). The following applies: HEK293 PPARg-UAS-bla, beta-lactamase ratio, antagonist mode; series mostly up to 76.8 µM. A digest of the protocol: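 Step one: plate 3000 HEK293 UAS-bla cells per well in medium with 1% stripped serum and hold 6-6.5 h at 37 C. Step two: add compound and 50 nM agonist for 16 h. Step three: CCF4 loading, fluorescence read.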

Test [6] addresses Vitamin D3 receptor (Homo sapiens) (UniProt P11473). Put plainly: qHTS assay for small molecule agonists of vitamin D receptor signaling (AID 588543; calls by dose curve;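 further: 0% = DMSO basal and 100% = reference agonist control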). The following applies: HEK293T VDR-UAS-bla, beta-lactamase ratio, 16 h; series mostly up to 76.8 µM. The procedure, abridged:
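Agonist-mode beta-lactamase reporter: HEK293T VDR-UAS-bla cells in charcoal-stripped 2% FBS, compound series 16 h 37 C, CCF4 2 h RT. EC50 from Hill fit, scaled against DMSO and 50 nM calcitriol control.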

Test [7] is described as follows: qHTS assay for small molecule agonists of retinoid X receptor alpha signaling (AID 588544). The following applies: HEK293T RXRa-UAS-bla, beta-lactamase reporter, 18 h; 530 nm emission.
Test [8] addresses Thyroid hormone receptor beta (Homo sapiens) (UniProt P10828). Put plainly: qHTS assay for small molecule agonists of thyroid hormone receptor beta signaling (AID 588545; calls by dose curve;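 further: 0% = DMSO only and 100% = 10 nM T3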). The following applies: TR-UAS-bla GripTite HEK 293, beta-lactamase ratio, agonist mode, 18 h; series mostly up to 76.7 µM. A digest of the protocol:
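Stimulation of a TR-driven beta-lactamase reporter was quantified in GripTite HEK 293 cells. Compound series ran for 18 hrs; curves were normalized to T3 and DMSO controls and fitted to yield EC50.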

Test [9] in a line: qHTS assay for small molecule antagonists of retinoid X receptor alpha signaling (AID 588546; active means well fitted inhibition curve with a large enough effect in the signal ratio, with a control signal flat, not every such curve was filed as active; the % refers to the signal ratio;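 further: cells stimulated with 9-cis-retinoic acid as agonist; on the % scale 0 is the no-effect control and ±100 the full control effect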). As to conditions: HEK293T RXRa-UAS-bla, beta-lactamase ratio, antagonist mode; measured here: W530 green channel, cytotoxicity proxy. The procedure, abridged: (§1)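 Beta-lactamase reporter inhibition, read as CCF4 fluorescence ratio (ex 405, em 460/530 nm) after 2 h at RT. HEK293T UAS-bla cells, 2500/well, were stimulated with 9-cis-RA at 500 or 100 nM final alongside test compound for 18 h at 37 C.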

For test [10], the target named is Retinoic acid receptor RXR-alpha (Homo sapiens) (UniProt P19793). The test is described as above. As to conditions: HEK293T RXRa-UAS-bla, beta-lactamase ratio, antagonist mode. A digest of the protocol:
as §1

A short description of test [11]: qHTS assay for small molecule activators of the nuclear factor-kappa B (NF-kB) signaling pathway (AID 651749; active means well fitted activation curve with a large enough effect in the signal ratio; the % refers to the signal ratio; further: % of control where 0% means no effect). The following applies: NF-kB-bla ME-180 cells, beta-lactamase FRET ratio, 16 h; activation: stronger effect = higher value. The procedure, abridged:
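Incubation lasted 16 hr at 37C in 5% CO2 after 23 nL compound addition to ME-180 NF-kB-bla cells. Activation appears as beta-lactamase-mediated FRET loss.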

The nature of test [12]: qHTS assay for environmental chemicals that activate the Aryl hydrocarbon Receptor (AhR) signaling pathway (AID 651777). Further: % of control where 0% means no effect; nearly all actives have a fitted effect of over 15% in size. As to conditions: 1A2-DRE human hepatoma cells, luciferase, 24 h; activation: stronger effect = higher value. A digest of the protocol: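 Following a 24 hr incubation with test chemicals at 37 C and 5% CO2, 1A2-DRE human hepatoma cells received One-Glo reagent; after 30 min at room temperature, luciferase output reflected CYP1A2 induction via AhR.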

Test [13] deals with Peroxisome proliferator-activated receptor alpha (Homo sapiens) (UniProt Q07869). Put plainly: qHTS assay for small molecule agonists of the peroxisome proliferator-activated receptor alpha (PPARalpha) signaling pathway (AID 651778). Further: % of control where 0% means no effect. The following applies: PathHunter PPARalpha complementation, chemiluminescence, 6 h; max response: stronger effect = higher value. A digest of the protocol:
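Enzyme-fragment complementation assay in which ligand-bound PPARalpha translocates and forms an active enzyme that generates chemiluminescence. Cells were plated overnight, exposed to compound for 6 hr at 37 C, and then given detection reagent for 60 min at room temperature.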

Test [14] in a line: qHTS assay for small molecule agonists of the antioxidant response element (ARE) signaling pathway measured by Nrf2-dependant transcriptional activity (AID 720636; active means well fitted curve in the direction sought with a large enough effect in the repeat runs; an effect the other way counts as inactive or inconclusive; further: % of control where 0% means no effect). The following applies: ARE-luc HepG2, Nrf2 luciferase reporter, 16 h; series mostly up to 92.4 µM. The procedure, abridged: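 ONE-Glo luminescence, read 30 min after reagent addition at room temperature, reflected ARE reporter activity in HepG2 cells that had been incubated with compound for 16 hr at 37 C in 1% dialyzed FBS.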

A short description of test [15]: qHTS assay for small molecule agonists of the antioxidant response element (ARE) signaling pathway measured by Nrf2-dependant transcriptional activity - cell viability counter screen (AID 720653; active means well fitted curve in the direction sought with a large enough effect in the repeat runs; an effect the other way counts as inactive or inconclusive; further: on the % scale 0 is the no-effect control and ±100 the full control effect). The following applies: ARE-bla HepG2 viability, CellTiter-Glo ATP luminescence, 16 h; max response: stronger effect = lower value. The procedure, abridged: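 ARE-bla HepG2 cells treated with compounds for 16 h at 37C; this counter screen measures viability as intracellular ATP by CellTiter-Glo luminescence after 30 min at room temperature.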

A short description of test [16]: qHTS assay for cell viability of HEK293 cells (AID 743288). Further: on the % scale 0 is the no-effect control and ±100 the full control effect; nearly all actives have a fitted effect of over 50% in size. As to conditions: ATP luminescence (CellTiter-Glo), 18 h; max response: stronger effect = lower value. The procedure, abridged: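 Total intracellular ATP, measured with a luciferase-coupled reagent, indicates the number of viable HEK293 cells. Exposure to test chemicals lasts 18 h at 37 C in 1,536-well format at 2,000 cells/well.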

A short description of test [17]: qHTS assay for cell viability of the p53RE-bla HCT-116 cell line (AID 743292). Further: on the % scale 0 is the no-effect control and ±100 the full control effect; nearly all actives have a fitted effect of over 55% in size. The following applies: p53RE-bla HCT-116 viability, ATP luminescence, 16 h; series mostly up to 95 µM. The procedure, abridged:
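After plating at 4,000 cells per well and a 5 h rest at 37 C, HCT-116 cells carrying p53RE-bla received test chemicals in DMSO. Sixteen hours later at 37 C, CellTiter-Glo was added and luminescence recorded following 30 min at room temperature.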

The target in test [18] is Nuclear receptor subfamily 1 group I member 2 (Rattus norvegicus) (UniProt Q9R1A7). Description: qHTS assay for small molecule activators of the rat pregnane X receptor (rPXR) signaling pathway (AID 651751; call rule not given here; further: 0% is about no effect). As to conditions: rPXR reporter cells, luciferase (One-Glo), 24 h.
A short description of test [19]: qHTS assay for small molecule activators of the human pregnane X receptor (PXR) signaling pathway (AID 720659; call rule not given here; further: 0% is about no effect). The following applies: DPX-2 HepG2 CYP3A4-luciferase, 24 h; series mostly up to 92.3 µM.
A short description of test [20]: qHTS assay for small molecule activators of the p53 signaling pathway (AID 651743; active means well fitted activation curve with a large enough effect in the signal ratio, not every such curve was filed as active; the % refers to the signal ratio; further: % of control where 0% means no effect). As to conditions: HCT-116 p53RE-bla, beta-lactamase FRET ratio, 16 h; activation: stronger effect = higher value. A digest of the protocol: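 HCT-116 p53RE-bla, 4,000 cells/well; 5 h settle; cpd/DMSO 16 h, 37 C; LiveBLAzer B/G 2 h RT; fluorescence intensity.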

The structures appear in SMILES notation. Records with an inconclusive call do not appear. The source made the active and inactive calls. Unless noted, the call rests on the fitted dose curve; in most records, active means well fitted curve in the direction sought with a large enough effect; inconclusive means small, poorly fitted or top-dose-only effect, or another doubt; inactive means no such curve, though single readings can be large; an effect the other way counts as inactive or inconclusive.

Chain of Peroxisome proliferator-activated receptor gamma (Homo sapiens) (P37231 whole entry, looked up): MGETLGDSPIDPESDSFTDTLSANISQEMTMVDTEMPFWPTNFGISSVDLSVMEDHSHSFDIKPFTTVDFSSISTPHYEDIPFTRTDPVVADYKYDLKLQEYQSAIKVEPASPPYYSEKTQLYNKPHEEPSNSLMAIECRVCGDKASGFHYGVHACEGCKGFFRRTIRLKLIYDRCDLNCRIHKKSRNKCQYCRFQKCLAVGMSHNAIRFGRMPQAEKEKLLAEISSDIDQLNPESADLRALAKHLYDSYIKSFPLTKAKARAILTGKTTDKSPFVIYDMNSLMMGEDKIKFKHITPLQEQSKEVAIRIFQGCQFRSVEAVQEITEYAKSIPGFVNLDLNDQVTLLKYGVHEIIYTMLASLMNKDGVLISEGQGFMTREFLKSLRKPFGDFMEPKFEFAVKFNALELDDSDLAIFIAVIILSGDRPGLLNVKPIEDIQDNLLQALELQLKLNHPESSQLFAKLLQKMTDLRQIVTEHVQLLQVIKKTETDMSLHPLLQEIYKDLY
Chain of Nuclear receptor subfamily 1 group I member 2 (Rattus norvegicus) (Q9R1A7 whole entry, looked up): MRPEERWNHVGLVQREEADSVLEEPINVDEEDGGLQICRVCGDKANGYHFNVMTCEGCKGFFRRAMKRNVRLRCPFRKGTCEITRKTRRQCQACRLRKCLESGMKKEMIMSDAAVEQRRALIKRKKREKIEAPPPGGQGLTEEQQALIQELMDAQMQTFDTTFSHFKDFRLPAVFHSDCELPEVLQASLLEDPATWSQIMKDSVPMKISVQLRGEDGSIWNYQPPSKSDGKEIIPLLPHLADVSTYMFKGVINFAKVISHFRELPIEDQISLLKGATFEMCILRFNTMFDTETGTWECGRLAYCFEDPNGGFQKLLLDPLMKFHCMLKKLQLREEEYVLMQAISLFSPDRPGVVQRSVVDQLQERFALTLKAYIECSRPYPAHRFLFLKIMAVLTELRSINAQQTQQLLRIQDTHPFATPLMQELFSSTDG
Chain of Thyroid hormone receptor beta (Homo sapiens) (P10828 whole entry, looked up): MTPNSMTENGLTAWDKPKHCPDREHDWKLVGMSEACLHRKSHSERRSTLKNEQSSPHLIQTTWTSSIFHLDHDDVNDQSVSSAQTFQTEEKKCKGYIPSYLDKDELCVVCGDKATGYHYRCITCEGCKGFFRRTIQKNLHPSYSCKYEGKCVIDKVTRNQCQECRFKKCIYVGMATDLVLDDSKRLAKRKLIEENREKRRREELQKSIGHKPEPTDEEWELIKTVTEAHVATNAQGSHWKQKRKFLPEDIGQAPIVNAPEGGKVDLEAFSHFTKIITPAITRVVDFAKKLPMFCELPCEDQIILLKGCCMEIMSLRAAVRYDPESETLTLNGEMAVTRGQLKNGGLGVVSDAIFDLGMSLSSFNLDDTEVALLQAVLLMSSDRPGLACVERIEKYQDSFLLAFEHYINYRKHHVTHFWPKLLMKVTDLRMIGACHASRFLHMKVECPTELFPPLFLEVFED
Chain of Glucocorticoid receptor (Homo sapiens) (P04150 whole entry, looked up): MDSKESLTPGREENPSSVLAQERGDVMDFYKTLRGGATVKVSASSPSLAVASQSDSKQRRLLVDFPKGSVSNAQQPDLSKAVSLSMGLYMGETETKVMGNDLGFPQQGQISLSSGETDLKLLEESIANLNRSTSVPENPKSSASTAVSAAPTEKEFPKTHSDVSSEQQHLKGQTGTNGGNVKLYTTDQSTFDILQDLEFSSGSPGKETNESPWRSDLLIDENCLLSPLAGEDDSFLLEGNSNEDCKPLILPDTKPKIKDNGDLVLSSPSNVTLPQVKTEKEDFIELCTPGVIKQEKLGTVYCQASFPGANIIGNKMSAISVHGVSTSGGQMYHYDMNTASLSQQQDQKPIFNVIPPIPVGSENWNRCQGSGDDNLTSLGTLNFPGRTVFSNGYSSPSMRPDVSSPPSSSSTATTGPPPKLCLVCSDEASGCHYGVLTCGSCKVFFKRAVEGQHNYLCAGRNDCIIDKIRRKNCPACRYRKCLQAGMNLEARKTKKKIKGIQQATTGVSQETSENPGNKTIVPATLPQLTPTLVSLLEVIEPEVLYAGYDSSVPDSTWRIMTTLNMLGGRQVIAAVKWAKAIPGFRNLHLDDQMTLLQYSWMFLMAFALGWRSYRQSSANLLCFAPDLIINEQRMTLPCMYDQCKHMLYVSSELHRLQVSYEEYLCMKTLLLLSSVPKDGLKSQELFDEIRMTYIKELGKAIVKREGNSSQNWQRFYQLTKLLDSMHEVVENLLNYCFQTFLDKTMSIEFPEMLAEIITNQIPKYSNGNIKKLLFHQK
Chain of Retinoic acid receptor RXR-alpha (Homo sapiens) (P19793 whole entry, looked up): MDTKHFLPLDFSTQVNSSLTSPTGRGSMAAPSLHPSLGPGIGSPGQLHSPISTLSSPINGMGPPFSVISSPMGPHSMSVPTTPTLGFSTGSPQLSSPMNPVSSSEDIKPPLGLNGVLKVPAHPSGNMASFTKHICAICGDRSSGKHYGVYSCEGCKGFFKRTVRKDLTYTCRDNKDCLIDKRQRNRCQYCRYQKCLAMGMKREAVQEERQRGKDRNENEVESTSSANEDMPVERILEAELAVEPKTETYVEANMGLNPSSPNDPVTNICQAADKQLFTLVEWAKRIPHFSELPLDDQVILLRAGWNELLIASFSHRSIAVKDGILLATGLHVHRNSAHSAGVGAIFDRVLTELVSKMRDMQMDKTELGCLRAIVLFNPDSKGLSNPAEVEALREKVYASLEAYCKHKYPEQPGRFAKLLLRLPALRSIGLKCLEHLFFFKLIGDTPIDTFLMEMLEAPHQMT
Chain of Peroxisome proliferator-activated receptor alpha (Homo sapiens) (Q07869 whole entry, looked up, the tested form may be a part): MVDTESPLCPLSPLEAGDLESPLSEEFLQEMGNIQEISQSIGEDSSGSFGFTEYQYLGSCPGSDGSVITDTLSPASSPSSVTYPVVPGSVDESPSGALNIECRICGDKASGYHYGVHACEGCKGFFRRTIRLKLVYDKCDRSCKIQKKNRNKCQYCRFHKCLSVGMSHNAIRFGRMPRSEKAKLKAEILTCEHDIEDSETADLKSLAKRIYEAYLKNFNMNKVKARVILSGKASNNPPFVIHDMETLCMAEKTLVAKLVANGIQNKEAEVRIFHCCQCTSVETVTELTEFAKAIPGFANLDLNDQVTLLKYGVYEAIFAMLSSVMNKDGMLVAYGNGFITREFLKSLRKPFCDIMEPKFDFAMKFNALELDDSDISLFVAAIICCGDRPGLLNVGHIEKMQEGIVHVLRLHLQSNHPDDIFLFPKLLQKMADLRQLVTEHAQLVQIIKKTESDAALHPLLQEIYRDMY
Chain of Vitamin D3 receptor (Homo sapiens) (P11473 whole entry, looked up): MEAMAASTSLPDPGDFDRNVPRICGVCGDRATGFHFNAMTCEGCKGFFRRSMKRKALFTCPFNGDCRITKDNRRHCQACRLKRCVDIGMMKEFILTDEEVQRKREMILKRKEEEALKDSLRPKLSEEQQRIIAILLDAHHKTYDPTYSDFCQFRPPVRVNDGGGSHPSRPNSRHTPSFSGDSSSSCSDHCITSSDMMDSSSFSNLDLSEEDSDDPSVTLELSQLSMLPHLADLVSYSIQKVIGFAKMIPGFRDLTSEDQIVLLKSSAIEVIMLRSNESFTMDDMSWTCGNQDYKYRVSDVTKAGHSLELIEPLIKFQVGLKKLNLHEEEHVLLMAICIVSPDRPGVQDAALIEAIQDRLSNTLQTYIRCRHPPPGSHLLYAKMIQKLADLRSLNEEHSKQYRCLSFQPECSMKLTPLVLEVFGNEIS

Consider `COC(OC)(C(=O)c1ccccc1)c1ccccc1`, for which the activation in test [1] was -8.93% (inactive); in test [11], 0.121% (inactive); in [12], 1.33% (inactive). Besides, the Potency entry in test [2], in [5], in test [8], in [14] and in test [17] was “inactive” each time. Moreover, the max response in test [3] is 13.5%; in [7], -1.48%; in [9], -15.2%; in test [10], -6.2% (inactive); in [13], -0.253% (inactive); in test [15], 5.37% (inactive). Moreover, the max response in test [16] is -5.41% (inactive); in [18], 3.76% (inactive). Besides, the outcome in test [4], in [6] and in test [19] was inactive.

With `C=CCOc1nc(OCC=C)nc(OCC=C)n1`, the activation is -1.63% (inactive) in [1], -3.44% (inactive) in [20], 0.86% (inactive) in [11] and 5.16% (inactive) in test [12]. The Potency entry in [2], in test [8], in test [14] and in test [17] was “inactive” throughout. Further, the max response was 15.5% in test [3]; -0.634% in test [7]; -8.71% in test [9]; 0.817% (inactive) in test [10]; -2.18% (inactive) in test [13]; 1.36% (inactive) in test [15]. Also, the values for the max response in test [16] and in [18] were -0.661% (inactive) and -0.162% (inactive), respectively. Besides, the outcome in [4] and in [6] was inactive.

Regarding `CCOCCOCCOCCO`, the outcome in test [4], in [6] and in test [19] was inactive. Also, the Potency entry in [5], in test [8], in test [14] and in test [17] was “inactive” throughout. In addition, the max response is -7.49% in test [7]; 0.354% in test [9]; -20% (inactive) in [10]; 19.8% (inactive) in [15]; 10.6% (inactive) in test [18]. Moreover, the results for the activation in test [20], in test [11] and in test [12] were -1.32% (inactive), -1.33% (inactive) and -0.451% (inactive), respectively.

For `CC1=CC(=O)CC(C)(C)C1`, the activation is -9.62% (inactive) in test [1], 0.625% (inactive) in test [20] and 0.188% (inactive) in [12]. Moreover, the Potency entry in test [2], in [5], in test [8], in test [14] and in test [17] was “inactive” in each case. Also, the max response in test [3] is 13.3%; in [7], -20.2%; in test [9] it was -3.41%; in test [10] it was -18.4% (inactive); in test [13] it was 0.525% (inactive); in test [15], -10.2% (inactive). Further, the max response in test [16] is -2.87% (inactive); in [18], 1.52% (inactive). Further, the result in [6] and in [19] was inactive.

Consider `Cc1ccc2c(c1)C(=O)OC2=O`, for which the activation in test [1] is -1.62% (inactive); in test [20], -6.05% (inactive); in test [12] it was 2.38% (inactive). The Potency entry in [2], in test [5], in test [14] and in test [17] was “inactive” throughout. Besides, the max response in [3] is 33.6%; in test [7], -13.4%; in test [9], -9.63%; in [10], -14.4% (inactive); in test [13] it was -2.31% (inactive); in test [15], -8.54% (inactive). Also, the results for the max response in [16] and in test [18] were -7.63% (inactive) and 0.0212% (inactive), respectively. In addition, the outcome in test [4], in test [6] and in test [19] was inactive.

On to `CCCCCCCCCCCCCCC`, for which the activation in test [1] is -6.59% (inactive); in test [11] it was -1.21% (inactive). The Potency result in test [2], in test [8], in test [14] and in test [17] was “inactive” throughout. Besides, the max response was -0.185% in test [3]; -8.06% in [9]; -6.6% (inactive) in [10]; 10.3% (inactive) in test [15]; -6.32% (inactive) in test [16]; -4.43% (inactive) in test [18]. The outcome in test [6] and in test [19] was inactive.
